Most compounds without a hit are left out; they make up all but 0.5% or so of the library.
Menin MLL FP FL: inhibitors of human menin-MLL interaction, wild-type MLL peptide. Fluorescence polarization, fluorescein-MLL peptide displacement from menin. FP activity change, % at 61.4 µM. 290,000 tested, under 10 active; active = well fitted curve in the direction sought with a large enough effect in the polarisation, not every such curve was filed as active; inconclusive = small, poorly fitted or top-dose-only effect, or effect the other way, or a change in a side signal; inactive = no such curve, though single readings can be large or run the other way; the % refers to the polarisation
TRb SRC2 PPI: TRbeta-SRC2 interaction inhibition; actives 0.065% (n = 280,000); TRbeta-SRC2 peptide binding, fluorescence polarization; receptor liganded with 1 µM T3; P10828; AID 1469; Potency, µM (top dose mostly 106 µM), hits mostly inhibitors; active = well fitted inhibition curve with a large enough effect; inconclusive = small, poorly fitted or top-dose-only effect, or effect the other way; also: nearly all actives have a fitted effect of over 50% in size
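Each compound concentration gave % activity, normalized to unbound and bound Texas Red SRC2 controls, from polarization read after 5 hr ambient incubation with T3-loaded human TRb LBD.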
TexasRed fluor: alters Texas Red total fluorescence, flagging assay interference. TRb/SRC2 Texas Red total fluorescence interference. actives 0.29% (n = 280,000). Potency, µM (doses to about 106 µM); active = well fitted curve in either direction with a large enough effect; inconclusive = small, poorly fitted or top-dose-only effect
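Human TRb ligand-binding domain at 0.6 uM with 20 nM Texas Red SRC2 peptide in Tris buffer containing 1 uM T3 and 5% DMSO, incubated with compound 5 h at ambient temperature. Total fluorescence (555/632 nm) calculated as parallel + 2 × perpendicular.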
CXXC DNA block: inhibitors of human MLL CXXC domain-DNA interaction; Q03164; MLL-CXXC / FITC-HOXA9 DNA fluorescence polarization; Potency, µM (series often up to 115 µM), most hits filed as inhibitors; actives 0.037% (n = 290,000); AID 2662; active = well fitted inhibition curve with a large enough effect in the polarisation, with a control signal flat, not every such curve was filed as active; inconclusive = small, poorly fitted or top-dose-only effect, or effect the other way, or a change in a side signal; inactive = no such curve, though single readings can be large or run the other way; the % refers to the polarisation
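Steps: dispense CXXC domain solution (7 uM) → pin compounds or unlabeled HOX-A9 DNA control → 5 min ambient → add FLSN-HOX-A9 solution (50 nM) → spin → 30 min ambient → fluorescence polarization. Tris pH 7.5/NaCl/DTT/BSA buffer.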
GoLoco inh red: blocks human Gai1 binding to RGS12 GoLoco peptide, red readout; actives 0.44% (n = 230,000); Gai1:RGS12 GoLoco peptide FP, rhodamine, 10 min; P63096; Potency, µM (doses to about 61.6 µM), actives largely listed as inhibitors; active = well fitted inhibition curve with a large enough effect, not every such curve was filed as active; inactive = no such curve, though single readings can be large or run the other way; also: nearly all actives have a fitted effect of over 30% in size
Target sequence (P63096 whole entry, looked up): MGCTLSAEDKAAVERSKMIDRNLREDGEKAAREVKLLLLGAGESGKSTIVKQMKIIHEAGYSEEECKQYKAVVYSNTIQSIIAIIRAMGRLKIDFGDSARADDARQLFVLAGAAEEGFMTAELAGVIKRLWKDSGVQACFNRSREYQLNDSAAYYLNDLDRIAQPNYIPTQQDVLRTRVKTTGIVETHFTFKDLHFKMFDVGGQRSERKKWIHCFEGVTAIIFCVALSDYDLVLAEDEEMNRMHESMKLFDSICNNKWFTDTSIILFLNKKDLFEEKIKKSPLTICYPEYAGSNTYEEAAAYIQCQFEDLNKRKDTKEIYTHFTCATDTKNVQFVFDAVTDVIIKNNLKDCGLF
Menin-MLL TR inh: inhibitors of human menin-MLL interaction, mutant MLL peptide | Menin + Texas Red MLL mutant peptide, fluorescence polarization | AID 1768 | Potency, µM (highest dose often 61.6 µM), usual class: inhibitors | actives 0.23% (n = 270,000); active = well fitted inhibition curve with a large enough effect in the polarisation, with a control signal flat, not every such curve was filed as active; inconclusive = small, poorly fitted or top-dose-only effect, or effect the other way, or a change in a side signal; inactive = no such curve, though single readings can be large or run the other way; the % refers to the polarisation
Hits are given with their value; - = inactive; ? = inconclusive; . = no result given; [ ] = remark or other dose.

SMILES	Menin MLL FP FL	TRb SRC2 PPI	TexasRed fluor	CXXC DNA block	GoLoco inh red	Menin-MLL TR inh
O=C(N/N=C/c1cccc(OCc2ccccc2)c1)c1cccs1	-	-	-	-	-	?
S=c1nc(-c2ccccc2)n(-c2ccccc2)[nH]1	-	.	.	-	.	-
Cc1ccc(C=C2C(=O)c3ccccc3C2=O)s1	-	?	45µM[fluorescent]	?	-	-
COc1ccc(NC(=O)c2cc(S(=O)(=O)N3CCOCC3)cn2C)cc1Cl	-	-	10µM[quencher]	.	.	-
COc1ccc(S(=O)(=O)NCCSc2nnnn2-c2ccccc2)cc1OC	.	-	8.9µM[quencher]	.	.	.
CCC1CCCCN1CCCNC(=O)c1c(O)nc2c(C)cccn2c1=O (centres undefined)	-	-	-	-	.	-
Cc1cc(C)c2c(=O)cc(C(=O)Nc3ccc(S(=O)(=O)Nc4onc(C)c4C)cc3)oc2c1	.	-	126µM[quencher]	.	.	.
COc1ccc(C(=C2C(=O)Nc3ccccc32)c2ccc(OC)cc2)cc1	-	-	-	.	.	-
CC1CCC/C(=C\Nc2ccc(O)cc2)C1=O (centres undefined)	-	28µM	-	-	28µM	?
O=C1C2=CC[C@H]3C(=O)N(C4CCCCC4)C(=O)[C@@H]3[C@@H]2[C@H](O)[C@@H]2O[C@H]12	-[11.7 µM]	-[11.2 µM]	?	.	.	-[11.7 µM]
COCCCNC(=O)/C(C#N)=C/c1c(N2CCN(c3ccc(OC)cc3)CC2)nc2c(C)cccn2c1=O	-	.	.	-	.	28µM
O=C(Nc1ccc(N2CCOCC2)cc1)Nc1ccc2nc(-c3ccco3)c(-c3ccco3)nc2c1	-	-	-	-	-	?
CCN1/C(=C/C=C/c2oc3ccc4ccccc4c3[n+]2CC)Oc2ccc3ccccc3c21	?	10µM	50µM[fluorescent]	?	-	?
COc1ccc(/C=N/N=C2/NC(=O)CC(C(=O)O)S2)cc1 (centres undefined)	-	-	-	-	-	-
CCOC(=O)Cc1cc(=O)n2[nH]c(C)c(-c3ccccc3)c2n1	-	?	45µM[fluorescent]	-	-	.
CCOC(=O)C1CCCN(C(=O)Cn2cnc3c2c(=O)n(C)c(=O)n3C)C1 (centres undefined)	-	-	-	-	-	-
Nc1ccc2nc(CCc3ccccc3)[nH]c2c1	-	-	-	-	-	-
CCOC(=O)C(=Cc1ccc(F)cc1)C(=O)OCC	-	-	-	-	-	?
O=C(Nc1nnc(S(=O)(=O)N2CCCCCC2)s1)c1ccccc1Br	-	-	-	-	.	-
CCN(CC)c1ccc(NS(=O)(=O)c2ccc(-c3coc(C)n3)cc2)c(C)c1	.	-	-	.	.	.
C[N+](C)(C)CCCCCCC(=O)/C=N/O	-	-	-	-	1.8µM	-
Cc1c(Cl)cccc1NC(=O)C1CCN(c2ncnc3c2nc2n3CCCCC2)CC1	.	-	20µM[quencher]	.	.	.
C[N+]1(CC2COC3(CCCCC3)O2)CCCC1 (centres undefined)	-	-	-	-	10µM	-
CCNC(=O)Cc1c(OC)ccc2cc(Br)ccc12	-	-	-	-	-	-
CCOc1ccc2nc(N3CCCC(C(=O)NCCc4ccc(Cl)cc4)C3)sc2c1 (centres undefined)	.	-	-	.	.	.
SMILES	Menin MLL FP FL	TRb SRC2 PPI	TexasRed fluor	CXXC DNA block	GoLoco inh red	Menin-MLL TR inh
CO[C@@H]1/C=C\O[C@]2(C)Oc3c(C)c(O)c4c(O)c(cc(O)c4c3C2=O)NC(=O)/C(C)=C\C=C/[C@H](C)[C@@H](O)[C@H](C)[C@H](O)C(C)[C@H](OC(C)=O)[C@@H]1C (some centres undefined)	.	.	.	.	-[14.2 µM]	.
OCCCNC(=S)Nc1ccc2nc(-c3ccccn3)c(-c3ccccn3)nc2c1	-	-	-	-	-	.
CCC(C)(C)C(=O)Nc1cc([N+](=O)[O-])ccc1F	-	-	0.1µM[quencher]	-	-	-
CCOc1ccc2nc3cc(N)ccc3c(N)c2c1	?	-	?	-	-	?
COc1cc(SSc2cc(OC)cc([N+](=O)[O-])c2N)c(N)c([N+](=O)[O-])c1	?	-	-	-	10µM	?
CCN1CCN(c2oc(-c3ccc(COc4ccccc4C)o3)nc2C#N)CC1	.	-	28µM[quencher]	.	.	.

From PubChem BioAssay
